Reference: the supplement of paper PMC9135407
“And” between values parts separate entries of the source, which are not always exact repeats. Identical values can stand only once. Counter-ions that a name gives are not always drawn. Out of some 5,800 compounds screened, about 620 (11%) showed activity. For the sample, actives were picked, then their nearest neighbours and some compounds at random. Values without a mark were called inactive.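 The calls were made as follows: active = score above a cut-off or among the top three wells of a plate; in these data no inactive exceeds 0.85.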

Tested on: primary human hepatic stellate cells (donor 1)
Assay: scaled lipid accumulation score (0 = DMSO-like, 1 = nortriptyline-like); higher = stronger HSC inactivation (lipid re-accumulation), active = hit call of the paper
Conditions: 48 h
[1] = library stock concentration: 10 mM
[2] = library stock concentration: 1 mM
[3] = library stock concentration: 80 uM
[4] = library stock concentration: 400 uM
[5] = library stock concentration: 2 mM
[6] = library stock concentration: 3.33 mM

## COc1cc(Br)c(S(=O)(=O)Nc2ccc(Cl)c(O[C@@H]3CCN(C)C3)c2)cc1OC
[1]
  scaled lipid accumulation score: 0.116

## COc1cc2c(cc1OC)[C@@H]1C(=O)c3ccc4c(c3O[C@@H]1CO2)C=CC(C)(C)O4 [Deguelin(-)]
[1]
  scaled lipid accumulation score: ≤ 0

## CCCCCCCCCCCCC/C=C/[C@@H](O)[C@H](CO)NC(=O)CCCCCCC [C-8 Ceramide]
[2]
  scaled lipid accumulation score: ≤ 0

## CCCCCCCCCCCCC/C=C/[C@@H](O)[C@H](CO)NC(=O)CCCCCCC [C8 Ceramide]
[2]
  scaled lipid accumulation score: ≤ -0.021

## CCOC(=O)[C@@H](C)Oc1cccc2c(=O)n(CC(=O)Nc3ccc4c(c3)OCCO4)ccc12
[1]
  scaled lipid accumulation score: 0.249

## O=C(NCCCNc1nc(Nc2cccc(CN3CCOCC3)c2)ncc1C1CC1)C1CCC1
[3]
  scaled lipid accumulation score: ≤ 0
[4]
  scaled lipid accumulation score: 0.064
[5]
  scaled lipid accumulation score: 0.072
[1]
  scaled lipid accumulation score: 0.406

## CN(C)CCCNC(=O)[C@@H]1C[C@H](CN2CCOCC2)CN(Cc2ccc3ccccc3c2)C1
[1]
  scaled lipid accumulation score: 0.993 (active)

## COc1ccccc1OCCNCC(O)COc1cccc2[nH]c3ccccc3c12 (configuration not stated) [Carvedilol] [listing 1 of 5 here]
[1]
  scaled lipid accumulation score: 1.18 (active)

## CC(C)NC[C@H](O)COc1cccc2[nH]ccc12 [(S)-(-)-Pindolol]
[1]
  scaled lipid accumulation score: 0.001

## CC(C)NCC(O)COc1cccc2[nH]ccc12 (configuration not stated) [Pindolol]
  scaled lipid accumulation score: ≤ 0
Library stock concentration: 8.1 mM
  scaled lipid accumulation score: ≤ -0.006 and 0.131
[1]
  scaled lipid accumulation score: ≤ 0 and ≤ -0.055 and 0.071

## COc1ccccc1OCCNCC(O)COc1cccc2[nH]c3ccccc3c12 (configuration not stated) [Carvedilol] [listing 2 of 5 here]
[1]
  scaled lipid accumulation score: 1.1 (active)

## CC(C)NC[C@H](O)COc1cccc2[nH]ccc12 [S(-)-Pindolol]
[1]
  scaled lipid accumulation score: ≤ -0.07

## COc1ccccc1OCC(O)COC(N)=O (configuration not stated) [Methocarbamol]
  scaled lipid accumulation score: ≤ 0
[6]
  scaled lipid accumulation score: ≤ 0
Library stock concentration: 8.3 mM
  scaled lipid accumulation score: ≤ -0.001
[1]
  scaled lipid accumulation score: ≤ 0

## CC(C)(C)NCC(O)COc1cccc2[nH]c(=O)[nH]c12 (configuration not stated)
[1]
  scaled lipid accumulation score: ≤ -0.047

## COc1ccccc1OCCNCC(O)COc1cccc2[nH]c3ccccc3c12 (configuration not stated) [Carvedilol tartrate]
[1]
  scaled lipid accumulation score: 0.276

## COc1ccccc1OCCNCC(O)COc1cccc2[nH]c3ccccc3c12 (configuration not stated) [Carvedilol] [listing 3 of 5 here]
[1]
  scaled lipid accumulation score: 1.57 (active)

## COc1ccccc1OCCNCC(O)COc1cccc2[nH]c3ccccc3c12 (configuration not stated) [Carvedilol] [listing 4 of 5 here]
[6]
  scaled lipid accumulation score: ≤ 0
Library stock concentration: 4.9 mM
  scaled lipid accumulation score: 0.302 and 0.4

## CC(C)NCC(O)COc1cccc2[nH]ccc12 (configuration not stated)
[1]
  scaled lipid accumulation score: ≤ 0

## COc1ccccc1OCCNCC(O)COc1cccc2[nH]c3ccccc3c12 (configuration not stated) [Carvedilol] [listing 5 of 5 here]
[1]
  scaled lipid accumulation score: 0.936 (active)

## COc1ccccc1OCC(O)CO (configuration not stated) [Guaifenesin]
  scaled lipid accumulation score: ≤ 0
[6]
  scaled lipid accumulation score: ≤ 0
[1]
  scaled lipid accumulation score: 0.084 and ≤ 0

## C[C@](N)(Cc1ccc(O)cc1)C(=O)O [L-alpha-Methyl-p-tyrosine]
[1]
  scaled lipid accumulation score: 0.166

## CC(C)(C)NS(=O)(=O)c1cncc(-c2cc(F)c3nc(N)nn3c2)c1
[6]
  scaled lipid accumulation score: ≤ 0
[1]
  scaled lipid accumulation score: ≤ -0.001

## O=C(Cc1ccccc1)NO [Phenylacetohydroxamic acid]
[1]
  scaled lipid accumulation score: ≤ 0

## CCCC(=O)O[C@]1(C(=O)COC(C)=O)CC[C@H]2[C@@H]3C[C@H](F)C4=CC(=O)C=C[C@]4(C)[C@@]3(F)[C@@H](O)C[C@@]21C [Difluprednate]
[6]
  scaled lipid accumulation score: ≤ 0
[1]
  scaled lipid accumulation score: ≤ -0.001

## O=NN(CCCl)C(=O)NCCCl [Carmustine]
Library stock concentration: 9.3 mM
  scaled lipid accumulation score: ≤ 0
[1]
  scaled lipid accumulation score: ≤ 0

## C[N+](C)(C)CCO.[Br-] [Choline bromide]
[1]
  scaled lipid accumulation score: ≤ 0

## CC(C)C[C@@H]1NC(=O)[C@H](CCCN)NC(=O)[C@H](C(C)C)NC(=O)[C@H](Cc2ccc(O)cc2)N[C@@H](CCC(=O)O)C(=O)N[C@@H](CC(N)=O)C(=O)[C@@H](Cc2ccccc2)NC(=O)[C@H](Cc2ccccc2)NC(=O)[C@@H]2CCCN2C(=O)[C@@H](Cc2ccccc2)NC1=O [Tyrothricin]
Library stock concentration: 1.6 mM
  scaled lipid accumulation score: ≤ 0
[1]
  scaled lipid accumulation score: ≤ 0

## COC(=O)CCCCCCC1C(O)CC(O)C1CCC(O)CSc1ccccc1F (configuration not stated)
[2]
  scaled lipid accumulation score: ≤ 0

## CC(=O)O/N=C1\C(=O)N(Cc2cc(Cl)ccc2Cl)c2ccc(Cl)cc21
[6]
  scaled lipid accumulation score: ≤ -0.009
[1]
  scaled lipid accumulation score: ≤ 0

## NC(C(=O)O)c1cc(O)cc(O)c1 (racemic)
[1]
  scaled lipid accumulation score: 0.017

## C[C@H](O)[C@H](O)[C@@H](O)[C@@H](O)C=O [L-(+)-Rhamnose Monohydrate]
[6]
  scaled lipid accumulation score: ≤ 0
[1]
  scaled lipid accumulation score: ≤ 0

## CC(C)Nc1cccnc1N1CCN(C(=O)c2cc3cc(NS(C)(=O)=O)ccc3[nH]2)CC1 [Delavirdine mesylate]
Library stock concentration: 4.4 mM
  scaled lipid accumulation score: ≤ -0.006

## COc1cc(Nc2ncc(F)c(Nc3ccc4c(n3)N(COP(=O)(O)O)C(=O)C(C)(C)O4)n2)cc(OC)c1OC [Fostamatinib (R788)] [listing 1 of 2 here]
[6]
  scaled lipid accumulation score: 0.198

## COc1cc(Nc2ncc3c(n2)-c2ccc(Cl)cc2C(c2c(F)cccc2OC)=NC3)ccc1C(=O)O [Alisertib (MLN8237)]
[6]
  scaled lipid accumulation score: ≤ 0
[1]
  scaled lipid accumulation score: ≤ 0

## COc1cc(Nc2ncc(F)c(Nc3ccc4c(n3)NC(=O)C(C)(C)O4)n2)cc(OC)c1OC.O=S(=O)(O)c1ccccc1
[1]
  scaled lipid accumulation score: 0.882 (active)

## C=CC(=O)Nc1cccc(Nc2nc(Nc3ccc(OCCOC)cc3)ncc2F)c1 [Spebrutinib]
[3]
  scaled lipid accumulation score: ≤ -0.001
[4]
  scaled lipid accumulation score: ≤ -0.001
[5]
  scaled lipid accumulation score: ≤ -0.001
[1]
  scaled lipid accumulation score: 0.202

## COc1cc(Nc2ncc(F)c(Nc3ccc4c(n3)NC(=O)C(C)(C)O4)n2)cc(OC)c1OC [listing 1 of 2 here]
[1]
  scaled lipid accumulation score: 1.06 (active)

## COc1cc(Nc2ncc(F)c(Nc3ccc4c(n3)NC(=O)C(C)(C)O4)n2)cc(OC)c1OC [R406 (free base)]
[6]
  scaled lipid accumulation score: 0.918 (active)
[1]
  scaled lipid accumulation score: 1.16 (active)

## C=CC(=O)Nc1cccc(Nc2nc(Nc3ccc(OCCOC)cc3)ncc2F)c1
[6]
  scaled lipid accumulation score: ≤ -0.009
[1]
  scaled lipid accumulation score: 0.576

## COc1cc(Nc2ncc3c(n2)-c2ccc(Cl)cc2C(c2c(F)cccc2OC)=NC3)ccc1C(=O)O [Alisertib]
[3]
  scaled lipid accumulation score: ≤ 0
[4]
  scaled lipid accumulation score: ≤ 0
[5]
  scaled lipid accumulation score: ≤ 0
[1]
  scaled lipid accumulation score: ≤ 0

## COc1cc(Nc2ncc3ccn(-c4cccc(CCC#N)c4)c3n2)cc(OC)c1OC [Keratinocyte Differentiation Inducer]
[6]
  scaled lipid accumulation score: 0.501 and ≤ 0

## COc1cc(Nc2ncc(F)c(Nc3ccc4c(n3)NC(=O)C(C)(C)O4)n2)cc(OC)c1OC [listing 2 of 2 here]
[3]
  scaled lipid accumulation score: ≤ 0
[4]
  scaled lipid accumulation score: 0.072
[5]
  scaled lipid accumulation score: 0.159
[6]
  scaled lipid accumulation score: 0.03

## COc1cc(Nc2ncc(F)c(Nc3ccc4c(n3)N(COP(=O)(O)O)C(=O)C(C)(C)O4)n2)cc(OC)c1OC [Fostamatinib (R788)] [listing 2 of 2 here]
[1]
  scaled lipid accumulation score: 1.01 (active)
